From PubChem BioAssay
hcGAS inh – inhibitors of human cGAS; recombinant h-cGAS, ATP depletion, Kinase-Glo luminescence; inhibition, % at 12.5 µM; actives 0.081% (n = 290,000)
NPYLR7 agonist – activates Aedes aegypti NPYLR7 receptor. activation, % at 10 µM. actives 0.15% (n = 270,000). HEK293T NPYLR7/Galpha15, GCaMP6s calcium fluorescence; in the data active means activation above about 40%
mcGAS inh – blocks mouse cGAS activity; Q8C6L5; recombinant cGAS, Kinase-Glo ATP depletion luminescence; inhibition, % at 12.5 µM; actives 0.15% (n = 160,000); AID 1259399
Target sequence (Q8C6L5 whole entry, looked up): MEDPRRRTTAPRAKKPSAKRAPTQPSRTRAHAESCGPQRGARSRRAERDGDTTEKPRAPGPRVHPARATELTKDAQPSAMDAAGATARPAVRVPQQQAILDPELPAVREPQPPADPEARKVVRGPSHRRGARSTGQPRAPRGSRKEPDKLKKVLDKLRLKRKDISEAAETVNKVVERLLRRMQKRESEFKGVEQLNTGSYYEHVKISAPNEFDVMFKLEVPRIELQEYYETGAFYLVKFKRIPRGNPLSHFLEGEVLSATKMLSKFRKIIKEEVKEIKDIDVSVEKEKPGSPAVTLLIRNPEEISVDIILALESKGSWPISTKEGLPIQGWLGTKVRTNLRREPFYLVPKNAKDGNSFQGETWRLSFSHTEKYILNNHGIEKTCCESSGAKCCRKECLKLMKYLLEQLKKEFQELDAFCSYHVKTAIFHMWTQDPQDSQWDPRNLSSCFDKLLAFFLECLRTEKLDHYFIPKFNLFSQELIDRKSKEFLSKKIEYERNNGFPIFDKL
Numbers stand for hits; 0 = inactive; - = no result shown; ! = not confirmed by another sample. The list is not random: actives were taken first. Their share in the collection is about 0.24%. Unless noted, no stated cut-off is given here; in the data, active means inhibition above about 40%; inactive means the rest.

SMILES	hcGAS inh	NPYLR7 agonist	mcGAS inh
COc1cc(C=NN=C(N)N)ccc1O	0	0	-
COc1ccc(C2=NN(C(=O)CN3CCC4(CC3)OCCO4)C(c3ccccc3OC)C2)cc1 (centres undefined)	78	0	0
O=c1ccccn1Cc1nc(-c2cc(Br)cs2)no1	0	0	0
C=CCn1ccnc1C(O)(c1c[nH]c2ccccc12)C(F)(F)F (centres undefined)	0	0	-
COc1cccc2c1C(=O)c1c(O)c3c(c(O)c1C2=O)C[C@@](O)(C(=O)CO)C[C@@H]3O[C@H]1C[C@H](N)[C@@H](O)[C@H](C)O1	48	0	-
Cc1nsc(N2CCC(CN(C)C(=O)OC(C)(C)C)CC2)n1	0	0	-
O=C1NC(=S)S/C1=C/c1cc(Br)c(O)c(Br)c1	0	0	42.5
O=C1C(=Cc2ccc(OC(F)F)cc2OC(F)F)Oc2cc(O)ccc21	0	41	-
CSc1nnc2c(n1)OC(c1ccc(OC(=O)c3ccc(Br)cc3)cc1)Nc1ccccc1-2 (centres undefined)	0	46	0
CC1(C)CC(c2[nH]cnc2-c2ccccc2)CCO1 (centres undefined)	0	58	-
CCC(=O)N1CCCC1C1CCCN1C1CCOC1=O (centres undefined)	0	0	-
COCc1c(Br)c(C)nc(OCC(=O)N/N=C\c2cc(I)c(O)c([N+](=O)[O-])c2)c1C#N	0	0	83
CCc1cccc2c(C(CC(=O)NCCCN3CCOCC3)c3ccc(OC)c(OC)c3)c[nH]c12 (centres undefined)	0	-	68
Cn1c(=O)c2c(SCC(=O)Nc3cc(C(F)(F)F)ccc3Cl)nc(C3CC3)nc2n(C)c1=O	0	0	-
COc1ccc(NC(=O)CN2C(=O)c3ccccc3NC23CCN(C)CC3)cn1	0	49.4	-
CCCCc1nn2c(N)c(C=C3C=CC(=O)C(OCC)=C3)c(=O)nc2s1	0	0	-
O=[N+]([O-])c1cccc(/C=C/c2nc(C=Nc3cccc(F)c3)c(O)o2)c1	0	0	0
N#CC1C(=N)SC(=N)C(C#N)C1c1ccccc1I (centres undefined)	0	0	-
COc1cc2c(C#N)c(N(CCO)CCO)nc(N)c2c(N)n1	56.3	0	0
C=CCOc1c(I)cc(/C=N\NC(=O)COc2nc(C)cc(COC)c2C#N)cc1I	0	0	0
CCN(C(=O)Cn1c(CNC(=O)c2ccco2)nc2ccccc21)c1ccccc1	0	0	-
CCc1cccc2c(C(CC(=O)NCc3ccc(F)cc3)c3cccc(F)c3)c[nH]c12 (centres undefined)	0	-	0
Brc1cc2c(cc1CSc1nnnn1C1CC1)OCCO2	0	0	-
O=C(CCC1CCCC1)Nc1nc(-c2ccccc2Cl)cs1	0	0	-
CCCNC(=O)N1CCN(c2nc3c(s2)CN(C(=O)CC)CC3)CC1	0	-	0
SMILES	hcGAS inh	NPYLR7 agonist	mcGAS inh
N#CC1C(=N)SC(=N)C(C#N)C1c1ccccc1F (centres undefined)	68!	47!	59
CCOc1ccc(C=NN2CCN(Cc3ccc(C)cc3C)CC2)cc1	0	0	0
O=C(O)C1Nc2ccc(Br)cc2C2C=CCC12 (centres undefined)	0	0	85
N#Cc1ccc(-c2ccc(OCC(=O)N3N=CCC3(O)C(F)(F)F)cc2)cc1 (centres undefined)	0	-	-
CCOc1cc(Br)cc(/C=C2/NC(=S)NC2=O)c1O	0	0	0
COc1ccc2nc(NC(=O)/C=C/c3ccc(Br)cc3)sc2c1	0	0	0
CCOCC(=O)N1CCN(C(=O)c2cn(C)cc3c(=O)n(-c4ccccc4)nc2-3)CC1	0	0	0
O=C(c1snc2c(=O)n(Cc3ccccc3)c(=O)[nH]c12)N1CCSCC1	0	65	-
CCOC(=O)NC(CC(C)C)Cn1c(=O)[nH]c2ccccc2c1=O (centres undefined)	0	0	-
CCCCOC(=O)c1ccc(NC(=O)c2cccn(OCc3cccc([N+](=O)[O-])c3)c2=O)cc1	0	0	0
COc1ccc(C2C3(C#N)C(N)=NC(OC)(OC)C23C#N)cc1OC (centres undefined)	0	0	-
CCOc1c(O)[nH]c(=O)n1Cc1ccccc1	0	0	-
COCc1cc(C)nc(OCC(=O)N/N=C\c2cc(I)c(O)c(I)c2)c1C#N	0	0	58
COCc1cc(C)nc(OCC(=O)N/N=C\c2cc(I)c(O)c([N+](=O)[O-])c2)c1C#N	0	0	67
COc1ccc(CN2C3CCC2CC(NS(=O)(=O)c2ccc4ccccc4c2)C3)c(OC)c1 (centres undefined)	0	0	0
Cc1nn2c(=O)[nH]c(SCC(N)=O)nc2c1-c1ccccc1	55	0	0
O=C(O)CN1C(=O)C(=C2C(=O)N(CC(=O)O)c3ccccc32)SC1=S	0	0	0
CN1C(=S)N(CCCN2CCOCC2)C(=O)/C1=C/c1ccc(N(C)C)cc1	0	60	0
N#Cc1cc(C(=O)c2cc(Br)ccc2O)cn(-c2ccccc2Cl)c1=O	0	0	-
COc1ccc2nc(C=Cc3cc(Br)c(O)c(OC)c3)sc2c1	0	81	-
CCCNC(=O)Cn1nc2c(c1NC(=O)COc1ccc(C(C)C)cc1)CSC2	0	0	0
Cc1ccc2c(=O)c3ccccc3n(CCCN)c2c1C	71	0	-
CCOc1ccc(S(=O)(=O)Nc2cc(Sc3ncn[nH]3)c(O)c3ccccc23)cc1	0	0	0
CC1CCCCC1OCCNC(=O)C1(c2ccc(F)cc2)CCC1 (centres undefined)	0	55	-
COc1ccc2o/c(=N\NC(N)=S)c(-c3nc4ccccc4[nH]3)cc2c1	0	0	-
SMILES	hcGAS inh	NPYLR7 agonist	mcGAS inh
COC(=O)CCCCC(=O)N1CCN(CC(OCc2cccc(C)c2)c2ccc(Cl)cc2)CC1 (centres undefined)	0	0	0
Cc1nc(-c2ccsc2)sc1C(=O)NCc1ccccc1	0	0	0
Cc1cccc(S(=O)(=O)NC(=O)C2(C)CCN2C(=O)Cc2cccc3ccccc23)c1 (centres undefined)	0	0	-
COC(=O)c1ccc2oc(=O)n(C3CCN(C(=O)C(F)(F)C(F)F)CC3)c2c1	0	0	0
COc1cc([N+](=O)[O-])cc(/C=C2/SC(=S)N(CC(=O)O)C2=O)c1O	0	0	0
CCn1cc(C(CC(=O)N2CCN(Cc3ccc4c(c3)OCO4)CC2)c2cc(OC)cc(OC)c2)c2ccccc21 (centres undefined)	0	-	74
COC(=O)/C(C#N)=C/c1c(OC)[nH]c2ccccc12	0	0	-
C(=Cc1ccccc1)C=NNc1ncnc2ccccc12	0	161.3	-
CNc1nc(NCc2ccccc2)c2sccc2n1	0	0	-
CN(C)Cc1c2ccccc2cc2ccccc12	0	0	-
CC(C#N)(NC(=O)Cc1ccc(-c2ccccc2)cc1)C1CC1 (centres undefined)	0	0	0
C[C@@H](NC(=O)/C(C#N)=C/c1ccc(O)c(O)c1)c1ccccc1	0	0	0
Cc1cc(N2CCN(CC(C)C)C(CCO)C2)nc(-c2cccnc2)n1 (centres undefined)	0	0	-
O=C(/C=C/c1cccc([N+](=O)[O-])c1)n1cnc2ccccc21	0	0	42
